For 30 compounds, outcome results are on record in PubChem BioAssay AID624404 (Broad Institute, 2012).

The structures appear in SMILES notation. About 710 (39%) of roughly 1,800 compounds were called active. Another 28% or so got no clear call; they are omitted.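 The calls were made as follows: active = luciferase signal rise whose fitted curve crosses a set activity limit at or below the top valid tested dose; inconclusive = flat fit with 30 to 70% rise, or poor fit; inactive = signal falling, flat within 30%, or crossing above top dose.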 Not all results are given here. Measured potencies and affinities stand elsewhere.

This assay in a line: luciferase activators in glycosylation-insensitive reporter cells, dose response, counter-screen for N-linked glycosylation inhibitor project, D54 LucT cells, luminescence, cherry pick (AID 624404). Particulars: D54 LucT luciferase reporter counterscreen, 24 h; series mostly up to 19.5 µM. For orientation: A counterscreen serves to expose hits that act by an unwanted route or on another target.
On to `CCn1cc([N+](=O)[O-])c(C(=O)Nc2nc(-c3ccc(C)c(C)c3)c(C)s2)n1`, for which the result was inactive. As for `COc1cccc(Oc2ccc(C(F)(F)F)cc2NC(=O)CN2C(=O)NC3(CCCC3)C2=O)c1`, the compound was classed as inactive. Under `COC(=O)c1cc(OC)c(OC)cc1NC(=S)NC(=O)c1ccco1` stands “inactive”. Turning to `CCN(CC)CCCNc1nc2ccccc2c2nc(-c3ccncc3)nn12`, the call was inactive. As to `CN(C)CCCNc1c2c(nc3ccccc13)CCC2`, the compound was called inactive. As for `CN(C)CCOc1nc(-c2ccccc2)nc2c1oc1ccccc12`, the outcome was inactive. Regarding `Cc1cc(NCCCN(C)C)n2c(nc3ccccc32)c1C#N`, the compound was called inactive. Regarding `c1ccc(CNc2nc(NCCc3ccncc3)c3sccc3n2)cc1`, the outcome was inactive. Regarding `O=C(CSc1ncnc2nc[nH]c12)c1ccc([N+](=O)[O-])cc1`, the call was inactive. In the case of `COc1cc(C(=O)OCC(=O)c2cc(C)n(C)c2C)cc(OC)c1OC`, the outcome was inactive.

Consider `COc1cc(COCC(O)CN2CCN(CCN3C(=O)c4cccc5cccc(c45)C3=O)CC2)cc(OC)c1OC` (stereo not given), for which the outcome was inactive. As to `C=CCOc1ccc2nc(NC(=O)OC)[nH]c2c1`, the result was inactive.

As for `Cc1noc2ncnc(Sc3ccccc3Cl)c12`, the call was inactive. Then `CCc1nn2c(N(C)CCO)cc(C)nc2c1-c1ccc(F)cc1`, with “inactive”.

Consider `OC1CCCN(Cc2c3ccccc3cc3ccccc23)C1` (stereo not given), for which the compound was classed as inactive. Consider `CN(C)CCNC(=O)c1cccc2nc3c(ccc4ccccc43)nc12`, for which the call was inactive. For `CCOC(=O)c1cnc2c(C)cc(C)cc2c1NCCCN1CCOCC1`, the outcome was inactive. Turning to `CCOC(=O)c1cc2sccc2n1CC(=O)N1CCc2ccccc21`, the outcome was inactive. Turning to `COc1cc(-c2noc(C)c2/C=C/c2ccc(N)cc2)cc(OC)c1OC`, the result was inactive. In the case of `Cc1ccc(Nc2nnc(SCC(=O)Nc3ncc(S(=O)(=O)c4ccc([N+](=O)[O-])cc4)s3)s2)cc1`, the result was inactive.

Consider `CCOC(=O)c1c(C)oc2c(F)c(F)c(F)c(F)c2c1=O`, for which the compound was classed as inactive. Under `CCOc1ccc2c(c1)C(=NNC(=O)c1ccncc1)c1cc(OCC)ccc1-2` stands “inactive”; under `CNc1ccc(Br)cc(C(=O)/C=C/c2cccc(OC)c2OC)c1=O`, “inactive”. Then `COC(=O)c1ccc2c(=O)n(Cc3ccco3)c(SCC(=O)Nc3cc(C)on3)nc2c1`, with “inactive”; and `CCN(CC)C(=O)CSc1nc2c(sc(=S)n2-c2ccccc2)c(=O)n1Cc1ccco1`, with “inactive”; and `COc1ccc(C(=O)CSc2nn3c(=O)c(C(C)(C)C)nnc3s2)cc1`, with “inactive”. Under `CCOC(=O)c1ccc(/C=C2/C=C(c3ccccc3)N(c3ccc(Cl)c(C(=O)O)c3)C2=O)cc1` stands “inactive”; under `Cn1c(N)c(C(=O)COC(=O)c2cc(S(=O)(=O)N3CCOCC3)ccc2F)c(=O)n(C)c1=O`, “inactive”; under `Cc1ccc(Cl)cc1N1CCN(S(=O)(=O)c2ccc(-c3ccc(=O)[nH]n3)o2)CC1`, “inactive”. On to `CCCn1c(=N)n(CC(=O)c2ccc([N+](=O)[O-])cc2)c2ccccc21`, for which the outcome was inactive.
